# In all, about 420,000 compounds went through this assay and about 64,000 (15%) were called active. Inconclusive results (about 27%) are left out. Not all results are given here. A number with no mark means an inactive call. The call rests on the fitted dose curve; in most records, active means well fitted inhibition curve with a large enough effect; inconclusive means small, poorly fitted or top-dose-only effect; inactive means flat fitted curve, though single readings scatter.
# Assay: qHTS for Inhibitors of human tyrosyl-DNA phosphodiesterase 1 (TDP1): qHTS in cells in absence of CPT; further: nearly all actives have a fitted effect of over 55% in size
# Settings: DT40 Tdp1-/- hTDP1 cells, no CPT, ATP luminescence, 48 h; activity change, negative = growth inhibition: at 46.2 µM (top of the series)
# In short: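 Stably hTDP1-transfected Tdp1-null chicken DT40 cells were treated with library compounds minus camptothecin and grown for at least 48 hr at 37 °C, after which cellular ATP was quantified by luminescence.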
# On the % scale 0 is the no-effect control and ±100 the full control effect; potency means the concentration at half of the fitted maximal effect.
SMILES,"activity change, negative = growth inhibition",Potency
CC1(C(=O)NCc2ccccc2)CSCC(=O)N1CCCn1ccnc1 (stereo not drawn),23.5%,
C/C=C/C(=O)OCc1csc(CC(=O)Nc2ccccc2C)n1,7.75%,
Cc1cc(-c2ccc(C)c(S(=O)(=O)NCCCN(Cc3ccccc3)C(C)C)c2)on1,,13 µM (active)
Cc1cc(Oc2ccc(Cl)cc2)nc(SCC(=O)c2ccccc2)n1,,23.1 µM (active)
Cc1nnc2n1N=C(c1ccccc1)CS2,-0.421%,
Cc1cc(Oc2ccccc2)nc(N2CCOCC2)n1,2.65%,
COCCN1C(=O)C(=O)/C(=C(/O)c2ccc(S(=O)(=O)N3CCCCC3)cc2)C1c1ccc(OC)c(OC)c1 (stereo not drawn),1.45%,
O=C(Nc1ccc(C(=O)OCc2cc(=O)n3nc(C4CC4)sc3n2)cc1)c1ccc(F)cc1,-25.5%,
O=C(Cn1nc(C(=O)O)c2ccccc2c1=O)Nc1ccc(F)cc1,14.5%,
Cc1ccc(/C=N/NC(=S)NC2CCCCC2)o1,,4.11 µM (active)
O=C(CCc1ccccc1)NCCc1cccs1,14.1%,
CC(C)CNc1ncnc2c1nnn2C,-1.79%,
CN(C(=O)COC(=O)CNC(=O)C12CC3CC(CC(C3)C1)C2)c1ccccc1,-13.2%,
CSc1nc(C)cc(SC(C(C)=O)C(=O)Nc2ccccc2)n1 (stereo not drawn),-1.76%,
Cc1cc(C)n(CC(=O)Nc2ccc([N+](=O)[O-])cc2)n1,-1.22%,
COCCn1c(N)c(N(Cc2ccccc2)C(=O)C2CCCCC2)c(=O)[nH]c1=O,-18.9%,
COc1ccc(S(=O)(=O)N2CCOCC2)cc1NC(=O)Cc1coc2cc(C)ccc12,-22.4%,
CCOc1ccc(NC(=O)c2ccc(NC(=O)CN3C(=O)C(=O)N(CC(C)C)C3=O)cc2)cc1,-29.5%,
Cc1cccc(N2CCN(C(=O)CCn3c(=O)c4cccn4c4cccnc43)CC2C)c1 (stereo not drawn),,3.66 µM (active)
O=C(Nc1cccc(F)c1)[C@@H]1CCCN1,7.69%,
CCn1c(SCC(=O)Nc2nccs2)nnc1-c1ccco1,-2.78%,
C[C@H](CO)N1C[C@H](C)[C@H](CN(C)CC2CC2)Oc2ccc(NC(=O)CCN3CCOCC3)cc2C1=O,-4.56%,
COc1ccccc1NC(=O)C(C)OC(=O)CC1CCCC1 (stereo not drawn),-0.667%,
CCc1nccn1S(=O)(=O)c1cc(Br)ccc1Br,-5.02%,
CNC(=O)C1CN(C(=O)c2cccc(S(=O)(=O)N3CCc4ccccc43)c2)c2ccccc2O1 (stereo not drawn),,5.8 µM (active)
COC(=O)C[C@@H]1C=C[C@@H](NS(=O)(=O)c2cccc(OC)c2)[C@@H](CO)O1,-2.53%,

SMILES,"activity change, negative = growth inhibition",Potency
CCc1nc2c(OCC(N)=O)cccn2c1N(C)C(=O)c1ccc(OC)cc1,-5.74%,
COc1ccc(C2CC(c3ccccc3)Nc3ncnn32)cc1 (stereo not drawn),-9.25%,
COc1ccc(-c2cc(C(=O)N(C)Cc3ccc(OC)c(OC)c3OC)c3ccccc3n2)cc1OC,,18.4 µM (active)
C#CCOCCOCCOCCNc1nc(N2CCN(C(=O)Cn3cc(CCO)nn3)CC2)nc(N2CCN(C(=O)[C@H](CCCCN)n3cc(CCCC)nn3)CC2)n1,-0.177%,
CCOc1ccc(Oc2nc(C)cc(OC)n2)nn1,-5.71%,
CCOC(=O)c1c(/N=C/C2C(=O)CC(C)(C)CC2=O)sc(C)c1C,-3.59%,
CN(C(=O)COC(=O)Cc1ccccc1[N+](=O)[O-])C1CCS(=O)(=O)C1 (stereo not drawn),-9.32%,
COc1ccc(C2OC(=O)CC2C(=O)NC(C)C)cc1 (stereo not drawn),7.56%,
CCC1=[N+]([O-])C(C)(/C(C)=N\O)N(O)C1(C)C (stereo not drawn),4.6%,
O=C(Nc1ccn(Cc2ccccc2)n1)c1n[nH]c([N+](=O)[O-])c1Cl,-23.2%,
Cc1ccccc1C(=O)NC(=S)Nc1ccc(N2CCN(C(=O)c3ccccc3)CC2)cc1,,10.3 µM (active)
CN(C)CCCN(C(=O)c1ccc(S(=O)(=O)N2CCCCCC2)cc1)c1nc2ccc(Br)cc2s1,,18.4 µM (active)
COc1ccccc1CC(=O)Nc1ccc(S(=O)(=O)N2CCCC2)cc1,-1.81%,
COc1ccc(NC(=O)Cn2c(-c3ccc(OC)cc3)cn(-c3ccc(C)cc3)c2=O)cc1,-22.8%,
COCCN1CCN(C(=O)c2sc3ncnc(NCC4CCCO4)c3c2C)CC1 (stereo not drawn),-15.6%,
O=C(c1csnn1)N1CCC2(CC1)CN(c1ncccn1)C2,-14.4%,
Cc1ccc(S(=O)(=O)N2CCC(C(=O)N3CCCCCCC3)CC2)cc1,,20.6 µM (active)
CC(C)(C)C1CCC(=NNC(=O)c2ccc(Br)o2)CC1 (stereo not drawn),-6.8%,
CC(=O)c1c(C)n(S(=O)(=O)c2ccc(Cl)cc2)c2ccc(NS(=O)(=O)c3ccc(Cl)cc3)cc12,,14.6 µM (active)
O=C(CN1CCOCC1)Nc1ccc(NC(=O)CN2CCOCC2)c(Cl)c1,-7.28%,
C[C@H]1COc2cc(N3CCSCC3)ccc2S(=O)(=O)N1,-28.5%,
CC1(C(=O)Nc2cccc3c2CCCC3)CCN1C(=O)C1(c2ccccc2)CC1 (stereo not drawn),,14.6 µM (active)
Cc1ccccc1NC(=O)C(C)OC(=O)CCC(=O)N(CC(C)C)c1c(N)n(CC(C)C)c(=O)[nH]c1=O (stereo not drawn),-7.3%,
O=C(Nc1ccc(N2CCN(C(=O)c3cccs3)CC2)cc1)c1cccnc1Cl,1.55%,
Cc1ccccc1Nc1nn2c(=O)c3ccc(C(=O)NCCc4ccc(Cl)cc4)cc3nc2s1,,14.6 µM (active)
Cc1ccc(NC(=O)N2CCSc3ccccc32)cc1,-29.7%,

SMILES,"activity change, negative = growth inhibition",Potency
O=S(=O)(Nc1cccc(Oc2ccc(Cl)cc2)n1)c1ccc(F)cc1,1.53%,
N/C(=N\OC(=O)CCCC(=O)O)c1ncc(C(F)(F)F)cc1Cl,-2.03%,
Cc1ccc2c(c1)c1c(c(=O)n(-c3ccccc3)c(=O)n1CC(=O)c1ccc(Cl)cc1)n2C,-11.5%,
COC(=O)c1sccc1NS(=O)(=O)c1ccc(F)cc1F,-15.1%,
CC(C)(C)C1CCC(C(=O)NCC(c2cccs2)N2CCOCC2)CC1 (stereo not drawn),,8.2 µM (active)
Nc1cc(=O)c2[nH]cnc2[nH]1,3.63%,
CCS(=O)(=O)N1CCC(n2c(C)nc3cccnc32)CC1,-0.165%,
Cc1ccc(-n2ncc3c(N4CCC(C(N)=O)CC4)ncnc32)cc1,20.4%,
CC1(c2ccccc2Cl)NC(=O)N(CC(=O)NC(=O)NCc2ccco2)C1=O (stereo not drawn),-5.22%,
CCn1c(SCC(=O)NCc2ccco2)nnc1-c1ccc(N)cc1,-25.1%,
NC(=O)c1sc(-c2ccsc2)cc1N,-17.9%,
COc1ccc(OC)c2c(N)c(C#N)c(C(F)(F)C(F)(F)F)nc12,3.02%,
COCCNc1nc(N)c([N+](=O)[O-])c(N2CCCCCC2)n1,-19.5%,
O=C(N/C(=C\c1ccc(O)cc1)C(=O)N1CCCCC1)c1ccccc1,12.8%,
COCCCN1C(=O)c2ccc(C(=O)OCC(=O)NCc3ccccc3OC)cc2C1=O,7.9%,
CCCCCCCCCCOC(=O)Cn1c(COc2ccc(C)cc2)[n+](C)c2ccccc21,,3.26 µM (active)
COC(=O)c1ccc(OCC(=O)NC(C)(C)C)cc1,3.15%,
Cc1ccc(C(c2sc3nc(C)nn3c2O)N2CCN(c3ccc(F)cc3)CC2)cc1 (stereo not drawn),-20.8%,
COC(=O)C1=CO[C@@H](O[C@@H]2O[C@H](CO)[C@@H](O)[C@H](O)[C@H]2O)C2C1C[C@H](O)[C@@H]2C (stereo partly drawn),-10.1%,
CC(OC(=O)CNS(=O)(=O)/C=C/c1ccccc1)C(=O)Nc1ccc(S(=O)(=O)N2CCCC2)cc1 (stereo not drawn),-12.5%,
COc1ccc(/C=C/C(=O)OCC(=O)N2CCN(S(=O)(=O)c3ccc(C)cc3C)CC2)cc1OC,,20.6 µM (active)
C=CCN1C=C(C(=O)c2ccccc2)C(=O)CC1,-0.111%,
COC(=O)/C(C#N)=C/c1occc1C,0.245%,
COc1ccc(C)cc1NC(=O)CCCN1C(=O)NC(C)(C)C1=O,7.84%,
CC(C)(C)NC(=O)NCc1ccco1,-7.35%,
CC1c2nc3ccccc3n2C(CC(=O)NCCCN2CCOCC2)C(=O)N1Cc1ccccc1 (stereo not drawn),-13.8%,

SMILES,"activity change, negative = growth inhibition",Potency
COc1ccc(C(=O)COC(=O)CN2C(=O)C3CC=CCC3C2=O)c(OC)c1 (stereo not drawn),-1.18%,
O=C(Nc1c2c(nn1-c1cccc(Cl)c1)CS(=O)(=O)C2)c1cccs1,13.2%,
CC(C)(O)C#Cc1ncc(C(F)(F)F)cc1Cl,-6.92%,
CC(=O)Nc1nc(N(C)C)nc(N(C)C)n1,-5.59%,
Cc1csc2nc(COC(=O)c3ccccc3NC(=O)c3ccccc3Cl)cc(=O)n12,,11.6 µM (active)
COc1ccc(C2Nc3ccc(NC(=O)COC(C)=O)cc3C(=O)N2Cc2ccccc2)cc1COc1ccc(NC(C)=O)cc1 (stereo not drawn),,12.6 µM (active)
CC(=O)c1c(C)[nH]c(C(=O)NCc2ccc(C)cc2)c1C,-28.4%,
CCc1nc(Nc2ccc3nccnc3c2)c2oc3ccccc3c2n1,,2.31 µM (active)
CCOc1c(N2CCCCC2)c(=O)c1=O,-12.1%,
COc1ccc(NC(=O)C2Cc3c(-c4ccc5c(c4)OCO5)ccnc3O2)cn1 (stereo not drawn),,4.61 µM (active)
CC1CCC(NC(=O)c2ccc(N3CCCC3=O)cc2)CC1 (stereo not drawn),2.73%,
Cc1cc(C)c2c3c(sc2n1)C(c1ccccc1)C(C#N)=C(N)O3 (stereo not drawn),-23%,
CC(NC(=O)Nc1ccc2c(c1)OCO2)c1ccncc1 (stereo not drawn),1.21%,
CCC(CO)Oc1cc(NC(=O)c2ccc(Cl)cc2)c2ncn(C(C)C)c2c1 (stereo not drawn),-23.1%,
CC1(C)C(c2cccs2)=[N+]([O-])C2(CCCCC2=O)N1O (stereo not drawn),-15.3%,
O=C(O)c1cccc(S(=O)(=O)Nc2ccc(O)cc2Sc2nc3ccccc3s2)c1,-9.84%,
Cc1ccc(C)c(NC(=O)COC(=O)c2nn(C)c(=O)c3ccccc23)c1,8.08%,
CC(C)/C=N/NC(=O)c1cc(Br)ccc1O,-12.7%,
COc1cc(OC)cc(C2=Cc3ccccc3C(CC(=O)c3ccco3)N2c2ccc(-c3cnc(OC)nc3)cc2)c1 (stereo not drawn),-20.1%,
COc1ccc(C(=O)Nc2ccc(C3(C#N)CCCC3)cc2)cc1OC,,23.1 µM (active)
COc1ccc(N2CCN(C(=O)CSCc3nc(-c4ccccc4Cl)oc3C)CC2)cc1,,16.4 µM (active)
O=C(CN1CCN(c2ccccn2)CC1)NC1CCCCC1,2.13%,
COC(=O)[C@@H]1C[C@@]2(O)[C@H](O)[C@H](O)[C@H](O)C[C@H]2N1Cc1ccc(C(C)(C)C)cc1,4.36%,
Cc1ccc2cc(C)c(N3CCN(c4ccc(F)cc4)CC3)nc2c1,-3.8%,
Oc1ccc2ccc3cccc[n+]3c2c1,-17.9%,

# Reference: PubChem BioAssay AID686978 (National Center for Advancing Translational Sciences (NCATS), 2013)
